Assay results as given in PubChem BioAssay (Tox21).
Results filed as inconclusive are left out. Where a call stands in place of a potency, no number is given. More than one record can exist for a structure, and the calls need not agree. The source made the active and inactive calls. Calls come from the whole dose curve; as a rule, active = well fitted inhibition curve with a large enough effect in the repeat runs; inconclusive = weak or mixed curves, or effect the other way; inactive = no such curve, though single readings can be large or run the other way.
Potency is the fitted concentration of half-maximal effect.

Assay: qHTS assay to identify small molecule antagonists of the retinoic acid receptor (RAR) signaling pathway (AID 1159552; note: nearly all actives have a fitted effect of over 50% in size)
Settings: C3RL4 RARE luciferase reporter, retinol-stimulated, 6 h; series mostly up to 92.4 µM
Description: National Center for Advancing Translational Sciences [NCATS]
NIH Chemical Genomics Center [NCGC]
U.S. Environmental Protection Agency [EPA]
National Institutes of Environmental Health Sciences [NIEHS]
National Toxicology Program [NTP]
U.S. Food and Drug Administration [FDA]
All-trans Retinoic acid (atRA) is the potent natural metabolite of retinol and plays an important role in normal embryonic development and maintenance of cellular phenotype in adult animals. atRA is the activating ligand for the retinoic acid receptors (RARs) which form heterodimers with retinoid X receptors (RXRs) on the retinoic acid response element (RARE). Through activation of the RAR/RXRs nuclear receptors, atRA regulates the transcription of a large number of protein-coding genes and regulatory RNAs. Intracellular levels of atRA are controlled by the retinol signaling pathway (RSP) that regulates the biosynthesis and catabolism of atRA to maintain physiological levels. Chemicals that interfere with the RSP can cause abnormal intracellular levels of atRA and therefore are potential developmental toxicants. To assess compounds for the potential adverse effect on embryonic development through interfering with retinol signaling, a cell-based RARE luciferase reporter gene assay was used. C3RL4 cell line (OARSA/CFSAN/FDA, Laurel, MD) was used to screen Tox21 10K compound library for identifying inhibitors of the RSP.
Tox21 Assay Protocol Summary:
C3RL4 cells were seeded at 1,000/well in 4 uL of assay medium into white solid 1,536-well tissue culture plates (Greiner Bio-One North America Inc. Monroe, NC) using a Multidrop Combi (Thermo Scientific, Waltham, MA) dispenser. After incubation at 37 C and 5% CO2 for an overnight, 23 nL of compounds dissolved in DMSO, positive control or DMSO only were transferred by a Pintool station (Kalypsys, San Diego, CA). One ul of 1 uM (final concentration) of Retinol was added right after the compound addition by using a Flying Reagent Dispenser (FRD) (Aurora Discovery, San Diego, CA). After 6 hr incubation at 37 C and 5% CO2, 5 uL of Amplite Luciferase reagent (AAT Bioquest Inc. Sunnyvale, CA) was added to each assay plate using an FRD. Luminescence was quantified on a ViewLux plate reader (PerkinElmer, Waltham, MA) after 30 min incubation at room temperature.
With CCC(C(N)=O)N1CCCC1=O (stereo not given) the Potency was “inactive”.
With CCNc1nc(NCC)nc(SC)n1 the Potency was “inactive”.
In the case of CCN(CCO)CCn1c(Cc2ccccc2)nc2c1c(=O)n(C)c(=O)n2C, the Potency is reported as “inactive”.
With COC[C@@H](NC(C)=O)C(=O)NCc1ccccc1 the Potency was “inactive”.
With O=C(Cl)CCl the Potency was “inactive”.
With O=C(Cl)OCc1ccccc1 the Potency was “inactive”.
In the case of CCC(C)(C#N)N=NC(C)(C#N)CC (stereo not given), the Potency is reported as “inactive”.
With C(COCC1CO1)OCC1CO1 (stereo not given) the Potency was “inactive”.
In the case of C=C(Cl)CCl, the Potency is reported as “inactive”.
In the case of CCN[C@@H](C)Cc1ccccc1, the Potency is reported as “inactive”.
For CCC1(c2ccccc2)C(=O)N(COC)C(=O)N(COC)C1=O, the Potency was “inactive”.
In the case of CC1=C2[C@H]3OC(=O)[C@@H](C)[C@@H]3CC[C@@]2(C)C=CC1=O, the Potency is reported as “inactive”.
With O=C(O)C(Cl)Br (stereo not given) the Potency was “inactive”.
For CCOP(=O)(CN(CCO)CCO)OCC, the Potency was “inactive”.
In the case of ClC(Cl)(Cl)Cl, the Potency is reported as “inactive”.
In the case of CN(C)C1CCCCC1, the Potency is reported as “inactive”.
With Cn1c(N)nc2c3cccnc3ccc21 the Potency was “inactive”.
For O=C(O)C(Br)(Br)Br, the Potency was “inactive”.
With CCOP(=S)(OCC)Oc1ccc(Cl)cc1Cl the Potency was “inactive”.
In the case of CS(=O)(=O)c1ccc(C(=O)C2C(=O)CCCC2=O)c(Cl)c1COCC(F)(F)F, the Potency is reported as “inactive”.
For N#CC(Br)(Br)C(N)=O, the Potency was 4.86 µM (active).
With C=C1C[C@@H]2[C@H](CC[C@]3(C)C(=O)CC[C@@H]23)[C@@]2(C)C=CC(=O)C=C12 the Potency was “inactive”.
For CC(C)(C)C(=O)Cl, the Potency was “inactive”.
For CCCCS(=O)(=O)Cl, the Potency was “inactive”.
For CCOC1Oc2ccc(OS(C)(=O)=O)cc2C1(C)C (stereo not given), the Potency was “inactive”.
For CCCOc1nn(C(=O)NS(=O)(=O)c2ccccc2C(=O)OC)c(=O)n1C, the Potency was “inactive”.
With CCOC(=O)C(SP(=S)(OC)OC)c1ccccc1 (stereo not given) the Potency was “inactive”.
In the case of NC(=O)OCCCc1ccccc1, the Potency is reported as “inactive”.
In the case of ClC1=C(Cl)C2(Cl)C(CBr)CC1(Cl)C2(Cl)Cl (stereo not given), the Potency is reported as 54.5 µM (active) and inactive.
For CC(=O)CN(CC(C)=O)N=O, the Potency was “inactive”.
With CC(Cc1ccccc1)NCCn1cnc2c1c(=O)n(C)c(=O)n2C (stereo not given) the Potency was “inactive”.
With S=C=S the Potency was “inactive”.
With CCN(CC)C1CCCCC1 the Potency was “inactive”.
For CCN(CC)CCOC(=O)C(O)(c1ccccc1)c1ccccc1, the Potency was “inactive”.
In the case of O=C/C=C/c1ccco1, the Potency is reported as “inactive”.
For O=C(O)CBr, the Potency was “inactive”.
In the case of CCOC(=O)N(C)N=O, the Potency is reported as “inactive”.
With c1cncc([C@@H]2CCCCN2)c1 the Potency was “inactive”.
With CC(C)(N)Cc1ccccc1Cl the Potency was “inactive”.
With CCC(CC)(CNC(=O)CCCO)c1cccc(OC)c1 the Potency was “inactive”.
